Out of some 4,100 compounds screened, about 1,600 (39%) were called active. Another 25% or so got no clear call; they are omitted. Some of the results follow. A number with no mark means an inactive call. Calls come from the whole dose curve; as a rule, active = well fitted inhibition curve with a large enough effect; inconclusive = small, poorly fitted or top-dose-only effect; inactive = no such curve, though single readings can be large or run the other way.
assay: qHTS Validation assay for Inhibitors of Plasmodium falciparum Dd2 growth in vitro; note: nearly all actives have a fitted effect of over 70% in size; settings: P. falciparum Dd2 in RBCs, SYBR Green growth, 72 h; series mostly up to 28.7 µM; activity change, negative = inhibition: at the top concentration
Source text: Malaria, a parasitic disease spread to humans through the bite of a Plasmodium infected Anopheles mosquito, continues to be a global health burden affecting millions of people, with an estimated 228 million cases and 405,000 deaths in 2018. Concerns about safety and limitations of current antimalarial treatments strongly emphasize the need to develop new therapeutic options. The scarce number of chemotypes and validated drug targets with efficacy against the liver stage, have hindered development of new antimalarials. To address this, a chemoprophylactic drug discovery effort was conducted through a combined phenotypic high-throughput asexual blood stage and liver stage screen, providing a robust foundation to identify liver-stage active lead chemotypes. Compounds were initially screened against Plasmodium falciparum Dd2 strain parasites using a in vitro SYBRGreen-1 based 72 hr proliferation assay to identify novel chemotypes to advance to liver stage assays. NIH/NCATS Early Translation Branch Assay Submitter (PI): Anton Simeonov Ph.D.
[…] Assay Protocol: PROTOCOL TABLE (as described by Inglese et al., 2007) SEQUENCE No. (e.g., 1, 2, 3, etc.); PARAMETER (e.g., Cells, Incubation, Reagent, etc.); VALUE; DESCRIPTION SEQUENCE, Parameter, Description 1; Reagent; 3 uL complete malaria growth medium, 1536 TC treated Black clear bottom plate 2; Controls; 23 nL positive control artesunate (300 nM final) to column 1; Neutral control DMSO to columns 2-4 3; Compound; 23 nL of compounds in dose response concentration (29 uM to 0.5 nM final) 4; Reagent; 5 uL malaria infected red blood cells (2.5% hematocrit final, 0.3% parasitemia 5; Time; 72 hours at 37C (5% O2, 5% CO2, 90% N2; 95% Rh) 6; Reagent; 2 uL lysis buffer/SYBRGreen-1, 25 sec shake immediately following dispense 7; Time; ~16 hours at 37C (5% O2, 5% CO2, 90% N2; 95% Rh) 8; Detector; EnVision (PerkinElmer) bottom read at 485/14nm excitation and 535/25 nm emission NOTES (numbers refer to sequence above): 1; Complete Malaria Growth Media: 1X RPMI-1640 w/L-glutamine, 5.5g/L Albumax II, 367 uM Hypoxanthine, 25 mM HEPES, 0.25% Sodium Bicarbonate, 35 uM Gentamicin sulfate 2; Controls were added using the Kalypsis Pintool (Wako USA) equipped with 1536 pinhead 3; Compounds were added in a 7-point, titration with a high final concentration of 29 uM by Pintool from seven inter-plate titrations of library plates and two DMSO control plates at the beginning and end (see Yasgar et al., 2008). 4; Red blood cells infected with Plasmodium falciparum Dd2 parasites were used. 6; Lysis buffer: 20 mM Tris-HCl, 10 mM EDTA, 0.16% Saponin, 1.6% Triton-X, 10X SYBR Green. REFERENCE: Inglese J, Shamu CE, Guy RK. 2007. Reporting data from high-throughput screening of small-molecule libraries. Nat Chem Biol. doi:10.1038/nchembio0807-438 Yasgar A, Shinn P, Jadhav A, Auld D, Michael S, Zheng W, Austin CP, Inglese J, Simeonov A. 2008. Compound Management for Quantitative High-Throughput Screening. J Lab Autom 13:79-89. doi:10.1016/j.jala.2007.12.004
% is set by controls: 0 for no effect and ±100 for the full control effect; potency is the fitted concentration of half-maximal effect.

Structure (SMILES)	activity change, negative = inhibition	Potency
COCC(=O)N1CCc2nc(-c3ccccc3)nc(-c3ccc(Cl)cc3)c2C1	0%	–
CCN(CC)CCCNC(=O)c1nn(-c2ccc(OC)c(Cl)c2)c(=O)c2c1c1ccccc1n2C	–	10.6 µM (active)
Cc1ccc(-c2cc3c(=O)n(CCNC(=O)c4ccc[nH]c4=O)ccn3n2)cc1C	-19.5%	–
CCCc1noc(-c2cccn3c(CNC(=O)c4ccc(Cl)cc4)nnc23)n1	0%	–
Cc1ccc(NC(=O)N(Cc2ccc3c(c2)OCO3)Cc2cc3cc4c(cc3[nH]c2=O)OCCO4)cc1	–	6.68 µM (active)
O=C(NCc1ccncc1)[C@@H]1C[C@@H](c2ccc(F)cc2)N(Cc2ccccc2)C1	-28.6% [at 43.1 µM]	–
O=C(Nc1c(C(=O)N2CCN(c3ccc(F)cc3)CC2)oc2ccccc12)c1ccco1	10%	–
CCn1c2c(c(=N)c3ccccc31)CCC2	–	6.68 µM (active)
CN(C)C(=O)c1ccc(N2CCC(NCCC3=CC[C@H]4C[C@@H]3C4(C)C)CC2)cc1	0%	–
COc1cc2nc(NCCc3cccc(C)c3)n3nc(-c4ccccc4)nc3c2cc1OC	–	0.842 µM (active)
CCN1CCN(Cc2ccc(NC(=O)c3ccc(C)c(NC(=O)c4c[nH]c5cc(C(F)(F)F)ccc5c4=O)c3)cc2C(F)(F)F)CC1	–	0.531 µM (active)
CC1(C)[C@H]2CC[C@@H](CNC(=O)c3cccc4[nH]ccc34)[C@@H]1C2	44.5% [at 43.1 µM]	–
Cc1nc2c(c(-c3ccc(O)cc3)n1)CN(C(=O)c1cccc(Cl)c1)CC2	1.23%	–
CC(Oc1ccccc1)C(=O)NC1CCN(c2cc(C(F)(F)F)ncn2)CC1 (configuration not stated)	-10.9%	–
Cc1ccncc1C(=O)N1CCCC(c2nnnn2C)C1 (configuration not stated)	-2.38%	–
C#CCN(C)Cc1nc(C2(O)CCN(C(C)=O)CC2)cs1	10.6% [at 43.1 µM]	–
COc1ccc(Nc2cc(O)c3ncccc3c2)cc1	–	0.75 µM (active)
COc1cc(C2CC(=O)N(Cc3ccc(F)cc3)c3ccccc3S2)cc(OC)c1OC (configuration not stated)	–	2.11 µM (active)
Cc1ccc(Cl)cc1N1CCN(C(=O)c2ccc3c(c2)N(Cc2ccccc2F)C(=O)c2ccccc2S3(=O)=O)CC1	–	5.31 µM (active)
O=C(NCc1ccco1)c1cc(-c2ccncc2)nc2ccccc12	–	5.96 µM (active)
O=C1Cc2c(-c3ccc(Oc4ccccc4)cc3)n[nH]c2CN1Cc1ccccc1F	-12.3% [at 43.1 µM]	–
Cc1ccc(Nc2cc(=O)oc3ccccc23)c(C)c1	-20.1%	–
CCc1nc2ccc(C(=O)NCc3ccccc3C)cc2nc1CC	6.91%	–

Structure (SMILES)	activity change, negative = inhibition	Potency
O=C(Nc1ccc(N2CCCCC2)c(Cl)c1)c1ncn[nH]1	–	4.73 µM (active)
CCOc1ccccc1CN1CCCN(Cc2ccncc2)C(c2ccccc2)CC(=O)NCC1 (configuration not stated)	–	6.68 µM (active)
CCc1ccc(CNC(=O)c2ccc(-c3nc(CSc4ccc(C)cc4)c(C)o3)cc2)cc1	30.9%	–
Fc1ccccc1Cn1nnc2c(-n3ccnc3)ncnc21	4.31%	–
COc1ccc(C2c3[nH]c4ccccc4c3C[C@H]3C(=O)N(C4CCN(Cc5ccccc5)CC4)CC(=O)N23)cc1OC (some centres not stated)	–	2.99 µM (active)
NCCc1cccc(CN2CCCC(COc3ccccc3F)C2)c1 (configuration not stated)	–	2.66 µM (active)
Oc1cc2c(cc1CN1CCN(c3cccc(C(F)(F)F)c3)CC1)CCC2	–	0.944 µM (active)
COc1ccc(-c2cn(CCc3c[nH]c4ccccc34)nn2)cc1	15%	–
COCCN(CC1CCCO1)c1nc(CCN)nc2ccccc12 (configuration not stated)	52.7%	–
CCn1cc(C(=O)NCCCN2CCCC(C)C2)c(=O)c2cc(S(=O)(=O)N(C)C3CCCCC3)ccc21 (configuration not stated)	–	8.41 µM (active)
N[C@@H]1CN(c2ncccn2)C[C@H]1CO	0%	–
Cc1cc(Nc2ccccc2)nc2cc(O)ccc12	–	0.422 µM (active)
COc1cc2c(Nc3ccc(Br)cc3F)ncnc2cc1OCC1CCN(C)CC1	–	5.96 µM (active)
O=C(NC1CCCN(c2cc(-c3ccccc3)[nH]n2)C1)c1cccc(Cl)c1 (configuration not stated)	-27.5%	–
Cn1nc(C(=O)NCC(=O)N2CCCCCCNC(=O)CC2c2ccccc2)c2ccccc21 (configuration not stated)	–	2.11 µM (active)
CN1Cc2ccc(Nc3ccccc3)nc2C(C)(C(=O)NCc2ccc3c(c2)OCO3)C1 (configuration not stated)	–	13.7 µM (active)
Cc1ccc(C(=O)NCc2nnc3c(-c4nc(C(C)C)no4)cccn23)cc1	-1.73%	–
O=C(COc1ccc2ccccc2c1)Nc1nccs1	15.3%	–
COc1ccc(C(CCN2CCN(c3ccccc3)CC2)c2c(O)cc(OC)cc2OC)cc1 (configuration not stated)	–	0.944 µM (active)
CN1C(=O)CCC2(C(=O)O)CCCC=C12 (configuration not stated)	19.8%	–
N=c1n(N)c2ccccc2n1CC(=O)c1ccc(Br)cc1	-21.2%	–
Cc1ccc(-n2nc3n(c2=O)CCN(C(=O)c2cccc(Cl)c2)C3)cc1	67.3%	–
O=C(Nc1ccc(-c2nnc3n2CCCC3)cc1)c1ccc2ccccc2n1	-19.6%	–

Structure (SMILES)	activity change, negative = inhibition	Potency
Cc1ccc(S(=O)(=O)Nc2cc(=O)[nH]c(SCC(=O)Nc3cccc(C)c3)n2)cc1	35.4%	–
COc1cc(OC)c(NC(=O)n2ncc3cc(Cl)ccc32)cc1Cl	35%	–
COc1cncc(Nc2cnc3ccc(-c4ccc(F)cc4)nn23)c1	–	3.06 µM (active)
COc1cccc(-c2nc(-c3c(C)noc3C)cc3c2cc(C)n3CCN(C)C)c1	–	17.2 µM (active)
Cc1ccc(C(=O)N2CCN(c3nnc4c(Cl)cccn34)CC2)cc1F	-6.08%	–
Cc1nc2sc(C(c3ccco3)N3CCN(C(c4ccccc4)c4ccccc4)CC3)c(O)n2n1 (configuration not stated)	–	5.96 µM (active)
COc1cccc(OC)c1C(=O)NC(=S)Nc1ccc2c(c1)C(=O)N(C)C2=O	–	0.944 µM (active)
CCn1nc(C)c(-c2cc(C(=O)NCCc3noc(-c4ccccc4)n3)no2)c1C	-0.509%	–
Cc1ccc(-c2nc3n(n2)C(c2ccccc2Cl)C=C(c2ccc(Cl)cc2)N3)cc1 (configuration not stated)	–	9.44 µM (active)
O=C(CCCCn1c(=O)c2ccccc2n(CC(=O)Nc2ccccc2)c1=O)NCc1ccccc1Cl	33.3%	–
Cc1ccc(-c2cc(=O)c3cc(C)ccc3[nH]2)cc1	–	10.6 µM (active)
CC(C)CNc1nnnc2c1sc1nc(N3CCOCC3)c3c(c12)CCCC3	–	15 µM (active)
O=C(c1ccc(F)cc1)N1CCn2c(nnc2-c2ccccc2)C1	0% [at 43.1 µM]	–
Cc1noc([C@@H]2CN(C3CCSCC3)C[C@H]2CO)n1	16.2%	–
COc1ccc(C(=O)N2CCc3nn(Cc4ccccc4)c(=O)n3CC2)cc1F	8.65%	–
CCNc1nc(NC(C)CC)nc(ON=C(C)C)n1 (configuration not stated)	–	8.41 µM (active)
CCN(CC)CCn1c(=N)n(CC(=O)c2ccc(Br)s2)c2ccccc21	–	5.31 µM (active)
COc1ccc(CN2C(=O)COC[C@@H]2[C@H](O)c2ccc(NC(=O)c3ccc(C(C)(C)C)cc3)cc2)cc1	–	2.11 µM (active)
CCOC(=O)Cn1c2c(c(=N)c3c1CCC3)CCC2	-10.2%	–
CC(C)(C)c1ccc(OCCn2ccccc2=O)cc1	-19.2%	–
COc1ccc(CNC(=O)C[C@@H]2CCNC[C@@H]2Cc2cc(-c3ccccc3)on2)cc1OC	9.35%	–
COc1ccc(C(=O)N2CCc3ccc(C(=O)NCc4ccccn4)cc32)cc1	-8.95%	–
Cc1cc(N(C)Cc2ccccc2)nc2cc(O)ccc12	–	2.37 µM (active)

Structure (SMILES)	activity change, negative = inhibition	Potency
CN(C)CCCn1cnc2c(c1=N)C(c1ccccc1)c1ccc3ccccc3c1O2 (configuration not stated)	–	3.76 µM (active)
COc1ccc(Cl)cc1NC(=O)c1sc(-n2nc(C)c(Cc3ccccc3)c2C)nc1C	28.8%	–
O=C(c1ccc([N+](=O)[O-])o1)N1CCN(c2nc3c(F)cc(F)cc3s2)CC1	–	5.96 µM (active)
O=C(c1cccs1)N1CCCCCC1CN1CCCC1 (configuration not stated)	–	10.6 µM (active)
O=C(N[C@H]1C[C@H]2C(=O)NC[C@@H](CCC(=O)N3CCN(c4ccccc4)CC3)N2C1)C1CC1	57.6%	–
Cc1nn2c(c1-c1ccccc1[S+](C)(=O)[O-])N(Cc1ccc(C(=O)O)s1)CCC2	–	7.69 µM (active)
CN(Cc1cccnc1)Cc1ccccc1C(F)(F)F	31.1% [at 43.1 µM]	–
Cc1cc(C)c2oc(=O)cc(CN3CCCCC3)c2c1	–	13.3 µM (active)
COC[C@@H]1CN(Cc2cc(OC)cc(OC)c2)C[C@H]1C(=O)N(C)C	12.8%	–
CCOc1ccc(C2Cn3nnc(-c4nc(-c5ccsc5)no4)c3CO2)cc1 (configuration not stated)	12.1%	–
CCc1nc2c(c(-c3ccc(O)cc3)n1)CCN(Cc1ccc(OC(F)(F)F)cc1)CC2	–	1.5 µM (active)
Cc1cc(NC(=O)CN2CCN(c3ccc(O)cc3)CC2)no1	–	4.73 µM (active)
COc1ccc(-c2cc(C(=O)O)n(Cc3ccccc3)n2)cc1	16.6%	–
Cc1ccc(Cl)cc1N1CCN(C(=O)c2cn(CC(C)C)c(=O)c3c2c2ccccc2n3C)CC1	–	3.35 µM (active)
CCOc1ccccc1NC(=O)N1CCC([C@@H]2[C@H](OC)C(=O)N2C(C)C)CC1	20.9%	–
COc1ccc(CN2CCC3(CC2)CC(O)CCO3)c(OC)c1 (configuration not stated)	-4%	–
CCCc1ccc(C(=O)NC(=O)c2ccccc2O)cc1	–	1.06 µM (active)
Cc1ccsc1CN1CCCN(S(=O)(=O)c2ccccc2)CCC(=O)NCC1	-23.3%	–
COc1ccc(C)cc1-n1c(-c2ccc(Cl)cc2)cc2c1CC(C)(C)CC2=O	–	2.99 µM (active)
OCc1ccc(CN2CCCC(CCc3c(F)cccc3F)C2)o1 (configuration not stated)	–	4.22 µM (active)
COc1ccc(NC(=O)c2cc3n(n2)CC(c2ccc(Cl)cc2)OC3)cc1Cl (configuration not stated)	20.3%	–
CN1CCN(C(=O)C2(N(C)CCc3ccccc3)Cc3ccccc3C2)CC1	–	2.66 µM (active)
N/C(=N\OC(=O)c1cccc(F)c1)c1ccccn1	-27.5%	–

Source: PubChem BioAssay AID1347416 (National Center for Advancing Translational Sciences (NCATS), 2020)
